Source: PubChem BioAssay AID1159580 (chemical genetic matrix, 2015)
Among all 5,500 compounds or so, about 2,000 (36%) were called active. Roughly 18% stayed inconclusive and do not appear here. No stated cut-off is given here; in the data, active means normalized growth mostly below about 0.91 (no sharp cut-off); inconclusive means no clear call, values can overlap the other calls; inactive means mostly above about 0.92. Some of the results follow.

Experiment: chemical genetic growth profiling, strain panel (AID 1159580);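 further: tested at 20 µM; growth read once vehicle control cultures reached saturation at 30 °C; 1 = growth at the plate median or of vehicle wells; lower values mean less growth of the strain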
Settings: growth OD

Measured: normalized growth

COP(=S)(OC)Oc1ccc([N+](=O)[O-])cc1
active: S. cerevisiae deletion strains, locus YOR270C, strain vph1, hits give low values 0.658
inactive: S. cerevisiae deletion strains, locus YJR075W, strain HOC1, hits give low values 0.993 | S. cerevisiae deletion strains, locus YKL009W, strain mrt4, hits give low values 0.962 | S. cerevisiae deletion strains, locus YKL068W, hits give low values 0.987 | S. cerevisiae deletion strains, locus YKL085W, strain MDH1 (second series), hits give low values 0.978 | S. cerevisiae deletion strains, locus YKL085W, strain MDH1, hits give low values 0.978 | S. cerevisiae deletion strains, locus YKL160W, strain elf1, hits give low values 0.993 | S. cerevisiae deletion strains, locus YKL190W, strain CNB1, hits give low values 0.975 | S. cerevisiae deletion strains, locus YKR001C, strain vps1, hits give low values 0.982 | S. cerevisiae deletion strains, locus YKR026C, strain gcn3, hits give low values 0.995 | S. cerevisiae deletion strains, locus YKR091W, strain srl3, hits give low values 0.992 | S. cerevisiae deletion strains, locus YLL001W, strain dnm1, hits give low values 0.995 | S. cerevisiae deletion strains, locus YLL026W, hits give low values 0.993 | S. cerevisiae deletion strains, locus YLL041C, strain sdh2, hits give low values 1 | S. cerevisiae deletion strains, locus YLR027C, strain aat2, hits give low values 0.998 | S. cerevisiae deletion strains, locus YLR039C, strain RIC1, hits give low values 0.877 | S. cerevisiae deletion strains, locus YLR058C, strain SHM2, hits give low values 0.975 | S. cerevisiae deletion strains, locus YLR102C, strain apc9, hits give low values 0.974 | S. cerevisiae deletion strains, locus YLR113W, strain HOG1, hits give low values 0.916 | S. cerevisiae deletion strains, locus YLR221C, strain rsa3, hits give low values 0.974 | S. cerevisiae deletion strains, locus YLR258W, strain gsy2, hits give low values 0.99 | S. cerevisiae deletion strains, locus YLR262C, strain YPT6 (second series), hits give low values 0.927 | S. cerevisiae deletion strains, locus YLR262C, strain YPT6, hits give low values 0.915 | S. cerevisiae deletion strains, locus YLR268W, strain sec22, hits give low values 0.993 | S. cerevisiae deletion strains, locus YLR320W, strain mms22, hits give low values 0.944 | S. cerevisiae deletion strains, locus YLR330W, strain CHS5, hits give low values 0.989 | S. cerevisiae deletion strains, locus YLR342W, strain FKS1 (second series), hits give low values 0.998 | S. cerevisiae deletion strains, locus YLR342W, strain FKS1, hits give low values 0.981 | S. cerevisiae deletion strains, locus YLR357W, strain rsc2, hits give low values 1 | S. cerevisiae deletion strains, locus YLR370C, strain arc18, hits give low values 0.991 | S. cerevisiae deletion strains, locus YLR371W, strain rom2, hits give low values 0.975 | S. cerevisiae deletion strains, locus YLR384C, strain iki3, hits give low values 0.971 | S. cerevisiae deletion strains, locus YLR418C, strain cdc73, hits give low values 0.991 | S. cerevisiae deletion strains, locus YML016C, strain PPZ1, hits give low values 0.951 | S. cerevisiae deletion strains, locus YML032C, strain rad52, hits give low values 0.981 | S. cerevisiae deletion strains, locus YML120C, strain ndi1, hits give low values 1 | S. cerevisiae deletion strains, locus YML124C, strain tub3, hits give low values 0.99 | S. cerevisiae deletion strains, locus YMR058W, strain fet3, hits give low values 1 | S. cerevisiae deletion strains, locus YMR078C, strain ctf18, hits give low values 0.974 | S. cerevisiae deletion strains, locus YMR125W, strain sto1, hits give low values 0.995 | S. cerevisiae deletion strains, locus YMR129W, hits give low values 0.991 | S. cerevisiae deletion strains, locus YMR205C, strain PFK2, hits give low values 0.97 | S. cerevisiae deletion strains, locus YMR223W, strain ubp8, hits give low values 0.99 | S. cerevisiae deletion strains, locus YMR231W, strain pep5, hits give low values 0.978 | S. cerevisiae deletion strains, locus YMR263W, strain SAP30, hits give low values 0.985 | S. cerevisiae deletion strains, locus YMR307W, strain GAS1, hits give low values 1.03 | S. cerevisiae deletion strains, locus YNL067W, strain RPL9B, hits give low values 0.984 | S. cerevisiae deletion strains, locus YNL071W, strain lat1, hits give low values 0.934 | S. cerevisiae deletion strains, locus YNL128W, strain TEP1, hits give low values 0.96 | S. cerevisiae deletion strains, locus YNL153C, strain GIM3, hits give low values 0.998 | S. cerevisiae deletion strains, locus YNL183C, strain NPR1, hits give low values 0.954 | S. cerevisiae deletion strains, locus YNL209W, strain ssb2, hits give low values 0.993 | S. cerevisiae deletion strains, locus YNL233W, strain BNI4, hits give low values 0.977 | S. cerevisiae deletion strains, locus YNL248C, strain rpa49, hits give low values 0.983 | S. cerevisiae deletion strains, locus YNL250W, strain rad50, hits give low values 0.981 | S. cerevisiae deletion strains, locus YNL271C, strain bni1, hits give low values 0.98 | S. cerevisiae deletion strains, locus YNL298W, strain CLA4, hits give low values 0.977 | S. cerevisiae deletion strains, locus YNL307C, strain MCK1, hits give low values 0.984 | S. cerevisiae deletion strains, locus YNL322C, strain KRE1 (second series), hits give low values 0.99 | S. cerevisiae deletion strains, locus YNL322C, strain KRE1, hits give low values 0.986 | S. cerevisiae deletion strains, locus YNR049C, strain mso1, hits give low values 1.01 | S. cerevisiae deletion strains, locus YNR052C, strain pop2, hits give low values 0.984 | S. cerevisiae deletion strains, locus YOL006C, strain TOP1, hits give low values 0.885 | S. cerevisiae deletion strains, locus YOL012C, strain htz1 1.15 | S. cerevisiae deletion strains, locus YOL147C, strain pex11, hits give low values 0.994 | S. cerevisiae deletion strains, locus YOR001W, strain rrp6, hits give low values 1 | S. cerevisiae deletion strains, locus YOR061W, strain CKA2, hits give low values 0.964 | S. cerevisiae deletion strains, locus YOR069W, strain VPS5, hits give low values 0.994 | S. cerevisiae deletion strains, locus YOR070C, strain gyp1, hits give low values 1 | S. cerevisiae deletion strains, locus YOR080W, strain dia2, hits give low values 0.984 | S. cerevisiae deletion strains, locus YOR083W, strain WHI5, hits give low values 0.987 | S. cerevisiae deletion strains, locus YOR106W, strain vam3, hits give low values 0.947 | S. cerevisiae deletion strains, locus YOR136W, strain idh2, hits give low values 0.997 | S. cerevisiae deletion strains, locus YOR144C, strain elg1, hits give low values 0.987 | S. cerevisiae deletion strains, locus YOR184W, strain ser1, hits give low values 0.984 | S. cerevisiae deletion strains, locus YOR231W, strain MKK1, hits give low values 1 | S. cerevisiae deletion strains, locus YOR265W, strain rbl2, hits give low values 1.01 | S. cerevisiae deletion strains, locus YOR290C, strain snf2, hits give low values 0.997 | S. cerevisiae deletion strains, locus YOR316C, strain cot1, hits give low values 0.967 | S. cerevisiae deletion strains, locus YPL051W, strain arl3, hits give low values 1.01 | S. cerevisiae deletion strains, locus YPL055C, strain LGE1, hits give low values 0.964 | S. cerevisiae deletion strains, locus YPL078C, strain atp4, hits give low values 0.999 | S. cerevisiae deletion strains, locus YPL106C, strain sse1, hits give low values 0.984 | S. cerevisiae deletion strains, locus YPL240C, strain hsp82, hits give low values 0.999 | S. cerevisiae deletion strains, locus YPL241C, strain CIN2, hits give low values 0.985 | S. cerevisiae deletion strains, locus YPL256C, strain CLN2, hits give low values 1.01 | S. cerevisiae deletion strains, locus YPR119W, strain clb2, hits give low values 0.983 | S. cerevisiae deletion strains, locus YPR141C, strain kar3, hits give low values 0.951 | S. cerevisiae deletion strains, locus YPR163C, strain tif3, hits give low values 0.99 | S. cerevisiae deletion strains, locus YPR167C, strain met16, hits give low values 0.984 | S. cerevisiae deletion strains, strain wtn01, hits give low values 0.977 | S. cerevisiae strains, strain wild type, hits give low values 0.985
